Laboratory results published in PubChem BioAssay.
Potency and affinity values are given separately. Activity calls are given as the source filed them. Unless noted, no cut-off is given here; in the data, nearly all actives have IC50 up to about 0.98 µM.

Each compound was assayed against Calcium-dependent protein kinase 1 (Plasmodium falciparum (isolate 3D7)) (UniProt P62344) (assay: PfCDPK1 kinase inhibitors, biochemical, TCAMS library (AID 1159585;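 note: inhibitors leave more ATP so luminescence rises with inhibition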)). Details: recombinant PfCDPK1, Kinase-Glo ATP depletion luminescence.
Chain of Calcium-dependent protein kinase 1 (Plasmodium falciparum (isolate 3D7)) (P62344 whole entry, looked up): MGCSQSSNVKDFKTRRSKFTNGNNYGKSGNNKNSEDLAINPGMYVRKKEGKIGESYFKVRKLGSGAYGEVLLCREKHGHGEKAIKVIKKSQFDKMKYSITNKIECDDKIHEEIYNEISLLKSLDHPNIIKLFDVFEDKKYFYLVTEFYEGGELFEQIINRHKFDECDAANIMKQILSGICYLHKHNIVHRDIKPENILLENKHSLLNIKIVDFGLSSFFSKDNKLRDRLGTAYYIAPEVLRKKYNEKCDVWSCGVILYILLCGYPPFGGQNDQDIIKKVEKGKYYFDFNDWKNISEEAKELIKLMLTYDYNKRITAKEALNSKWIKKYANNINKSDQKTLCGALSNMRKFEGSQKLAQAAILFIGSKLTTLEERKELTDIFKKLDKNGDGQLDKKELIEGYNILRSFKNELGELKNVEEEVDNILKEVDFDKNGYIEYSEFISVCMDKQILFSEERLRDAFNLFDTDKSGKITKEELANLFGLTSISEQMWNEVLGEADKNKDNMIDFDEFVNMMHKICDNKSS

outcome, inactive:
O[C@@H](c1ccccc1)[C@@H]1CN(Cc2ccccc2)CC[C@@]1(O)c1ccccc1
CC(NC(=O)c1ccc(O)c(-c2ccc(Cl)c(Cl)c2)c1)C(=O)NCCN1CCCCC1 (stereo not drawn)
CCCC(=O)Nc1ccc(OCCCCN(CC(C)(C)C)c2ccc(C#N)c(C(F)(F)F)c2)cc1
O=C(Nc1ccc2nc3n(c(=O)c2c1)CCCCC3)C(=O)N1CCC(Cc2ccccc2)CC1
CCCC(C)NC(=O)[C@H](CC1CCCCC1)NC(=O)c1ccc(O)c(-c2ccc(OC)cc2)c1 (stereo partly drawn)
Cc1cccc(-c2cc3cc(Nc4ccnc5cc(-c6nccs6)ccc45)ccc3[nH]2)c1
CCCc1cc(Cc2cnc(N)nc2N)cc(CCC)c1OCCCCC(=O)OC
CCN(CCCN1CCCCC1)c1cc(C)nc(Nc2cc(F)cc(F)c2)n1
CC(C)(Oc1c(C2CCN(CCCCNC(=O)c3ccc(-c4ccc(Cl)cc4)cc3)CC2)ccc2c1CCCC2)C(N)=O
CCOc1cc(C)c(C2CCN(CCCCNC(=O)c3ccc(NC(=O)c4ccc(Cl)cc4)cc3)CC2)cc1C
Cc1nc(C)c(CC(=O)Nc2ccc(-c3cccc(-c4nc5c(C)cccc5[nH]4)c3)cc2)s1
Cn1nc(C(F)(F)F)c(-c2ccc(F)cc2)c1NC(=O)Nc1ccccc1
CC(C)Cn1c(N)cc(=O)n(C)c1=O
O=C(Cn1c(CCc2cccc(F)c2F)nc(=O)c2ccccc21)N(CCCN1CCCCC1)Cc1ccc(-c2ccc(C(F)(F)F)cc2)cc1
CCOc1cc(C)ccc1C1CCN(CCCCNC(=O)c2nc(-c3ccc(C(F)(F)F)cc3)[nH]c2C)CC1
Cc1sc2nc(CN3CCCC3)nc(-n3c(NCCO)nc4ccccc43)c2c1C
Fc1cccc(CNc2ncc(-c3ccsc3)c(-c3nccs3)n2)c1
O=C(/C=C/c1ccc(Cl)c(Cl)c1)NCCCCCCN1CCCN(C(=O)Nc2ccc(F)c(Cl)c2)CC1
Cc1ccc(C(=O)N2CCN(Cc3nccs3)CC2)cc1
O=C(c1ccccc1)N(Cc1ccccc1-c1ccc(CNCCc2ccccc2)cc1)C1CCN(Cc2ccccc2)CC1
CC(=O)N(C)c1cccc(C(=O)Nc2cccc(-c3ccc(-c4nc5ccc(C(F)(F)F)cc5[nH]4)cc3)c2)c1
Nc1nc(N)c2c(ccc3c2ccn3CCCC2CCCNC2)n1 (stereo not drawn)
COc1cc(C(C)C)nc2ccc(NC(=O)c3ccc(C(=O)Nc4ccc5nc(C(C)C)cc(OC)c5c4)cc3)cc12
COc1cccc(C(=O)[C@H]2C[C@@H]2CN(C)CC(O)c2cc(C)c(OC)cc2C)c1 (stereo partly drawn)
Cc1sc(C)c(CNCCCNc2cc(=O)c3ccccc3[nH]2)c1Br
CC(C)Cn1cc(C2CCN(CCN3CCC(CNC(=O)c4ccc(NC(=O)c5cc(Cl)cc(Cl)c5)cc4)CC3)CC2)c2ccccc21
CC(C)c1sc(-c2ccc(C(C)(C)C)cc2)nc1C(=O)NCCCN1CCCC1=O
COC(=O)C(C)(C)Cc1c(SC(C)(C)C)c2cc(C(C)C)ccc2n1Cc1ccc(Cl)cc1
COc1cc(/C=C/C(=O)NCC(CCNc2cc(=O)c3ccccc3[nH]2)NCc2cc(Br)cc(Br)c2)cc(OC)c1 (stereo not drawn)
CCC(C)CN1C(=O)C(c2ccccc2)(c2ccccc2)N=C1N (stereo not drawn)
CCOc1ccc(-c2nonc2NC(=O)c2ccccc2Cl)cc1OCC
Cc1noc(C)c1-c1cccc(CNCc2ccc(-c3cccc(-c4nc5ccc(C(F)(F)F)cc5[nH]4)c3)cc2)c1
COc1c(C2CCN(CCCCNC(=O)c3cc(-c4ccc(C#N)cc4)n[nH]3)CC2)ccc2c1CCCC2
COc1ccc2nccc(NC(=O)N3CCC(NCCOc4cc(F)cc(F)c4)CC3)c2n1
CC(=O)c1cc(N2CCCC2)ccc1N
C=C(C)Cn1cc(C2CCN(CCN3CCC(CNC(=O)c4ccc(-c5ccc(C#N)cc5)cc4)CC3)CC2)c2ccccc21
O=C(Nc1ccc(-c2ccc(-c3nc4ccc(C(F)(F)F)cc4[nH]3)s2)cc1)c1cnc[nH]1
O=C(/C=C/c1ccc(CNCCN2CCOCC2)cc1)NCCc1ccccc1
CCCCN1CCCC[C@H]1[C@@H](O)c1ccnc2ccc(OCC)cc12

What follows are compounds tested against Plasmodium falciparum protein kinase 6 (PK6, PF3D7_1337100) (UniProt Q8IDW1) (assay: PfPK6 kinase inhibitors, biochemical, TCAMS library (AID 1159586; call rule not given here)). Details: recombinant PfPK6, Kinase-Glo ATP depletion luminescence.
Chain of Plasmodium falciparum protein kinase 6 (PK6, PF3D7_1337100) (Q8IDW1 1-305): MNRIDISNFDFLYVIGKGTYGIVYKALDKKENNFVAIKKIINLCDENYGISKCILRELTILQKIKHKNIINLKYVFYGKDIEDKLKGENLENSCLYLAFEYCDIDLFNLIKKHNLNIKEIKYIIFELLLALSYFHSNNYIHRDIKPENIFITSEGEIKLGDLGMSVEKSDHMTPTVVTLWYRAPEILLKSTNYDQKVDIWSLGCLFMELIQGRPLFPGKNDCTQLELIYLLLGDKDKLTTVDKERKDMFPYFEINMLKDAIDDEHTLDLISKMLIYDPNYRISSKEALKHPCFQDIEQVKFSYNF

outcome, inactive:
O[C@@H](c1ccccc1)[C@@H]1CN(Cc2ccccc2)CC[C@@]1(O)c1ccccc1
CC(NC(=O)c1ccc(O)c(-c2ccc(Cl)c(Cl)c2)c1)C(=O)NCCN1CCCCC1 (stereo not drawn)
CCCC(=O)Nc1ccc(OCCCCN(CC(C)(C)C)c2ccc(C#N)c(C(F)(F)F)c2)cc1
O=C(Nc1ccc2nc3n(c(=O)c2c1)CCCCC3)C(=O)N1CCC(Cc2ccccc2)CC1
CCCC(C)NC(=O)[C@H](CC1CCCCC1)NC(=O)c1ccc(O)c(-c2ccc(OC)cc2)c1 (stereo partly drawn)
Cc1cccc(-c2cc3cc(Nc4ccnc5cc(-c6nccs6)ccc45)ccc3[nH]2)c1
CCCc1cc(Cc2cnc(N)nc2N)cc(CCC)c1OCCCCC(=O)OC
CCN(CCCN1CCCCC1)c1cc(C)nc(Nc2cc(F)cc(F)c2)n1
CC(C)(Oc1c(C2CCN(CCCCNC(=O)c3ccc(-c4ccc(Cl)cc4)cc3)CC2)ccc2c1CCCC2)C(N)=O
CCOc1cc(C)c(C2CCN(CCCCNC(=O)c3ccc(NC(=O)c4ccc(Cl)cc4)cc3)CC2)cc1C
Cc1nc(C)c(CC(=O)Nc2ccc(-c3cccc(-c4nc5c(C)cccc5[nH]4)c3)cc2)s1
Cn1nc(C(F)(F)F)c(-c2ccc(F)cc2)c1NC(=O)Nc1ccccc1
CC(C)Cn1c(N)cc(=O)n(C)c1=O
O=C(Cn1c(CCc2cccc(F)c2F)nc(=O)c2ccccc21)N(CCCN1CCCCC1)Cc1ccc(-c2ccc(C(F)(F)F)cc2)cc1
CCOc1cc(C)ccc1C1CCN(CCCCNC(=O)c2nc(-c3ccc(C(F)(F)F)cc3)[nH]c2C)CC1
Cc1sc2nc(CN3CCCC3)nc(-n3c(NCCO)nc4ccccc43)c2c1C
Fc1cccc(CNc2ncc(-c3ccsc3)c(-c3nccs3)n2)c1
O=C(/C=C/c1ccc(Cl)c(Cl)c1)NCCCCCCN1CCCN(C(=O)Nc2ccc(F)c(Cl)c2)CC1
Cc1ccc(C(=O)N2CCN(Cc3nccs3)CC2)cc1
O=C(c1ccccc1)N(Cc1ccccc1-c1ccc(CNCCc2ccccc2)cc1)C1CCN(Cc2ccccc2)CC1
CC(=O)N(C)c1cccc(C(=O)Nc2cccc(-c3ccc(-c4nc5ccc(C(F)(F)F)cc5[nH]4)cc3)c2)c1
Nc1nc(N)c2c(ccc3c2ccn3CCCC2CCCNC2)n1 (stereo not drawn)
COc1cc(C(C)C)nc2ccc(NC(=O)c3ccc(C(=O)Nc4ccc5nc(C(C)C)cc(OC)c5c4)cc3)cc12
COc1cccc(C(=O)[C@H]2C[C@@H]2CN(C)CC(O)c2cc(C)c(OC)cc2C)c1 (stereo partly drawn)
Cc1sc(C)c(CNCCCNc2cc(=O)c3ccccc3[nH]2)c1Br
CC(C)Cn1cc(C2CCN(CCN3CCC(CNC(=O)c4ccc(NC(=O)c5cc(Cl)cc(Cl)c5)cc4)CC3)CC2)c2ccccc21
CC(C)c1sc(-c2ccc(C(C)(C)C)cc2)nc1C(=O)NCCCN1CCCC1=O
COC(=O)C(C)(C)Cc1c(SC(C)(C)C)c2cc(C(C)C)ccc2n1Cc1ccc(Cl)cc1
COc1cc(/C=C/C(=O)NCC(CCNc2cc(=O)c3ccccc3[nH]2)NCc2cc(Br)cc(Br)c2)cc(OC)c1 (stereo not drawn)
CCC(C)CN1C(=O)C(c2ccccc2)(c2ccccc2)N=C1N (stereo not drawn)
CCOc1ccc(-c2nonc2NC(=O)c2ccccc2Cl)cc1OCC
Cc1noc(C)c1-c1cccc(CNCc2ccc(-c3cccc(-c4nc5ccc(C(F)(F)F)cc5[nH]4)c3)cc2)c1
COc1c(C2CCN(CCCCNC(=O)c3cc(-c4ccc(C#N)cc4)n[nH]3)CC2)ccc2c1CCCC2
COc1ccc2nccc(NC(=O)N3CCC(NCCOc4cc(F)cc(F)c4)CC3)c2n1
CC(=O)c1cc(N2CCCC2)ccc1N
C=C(C)Cn1cc(C2CCN(CCN3CCC(CNC(=O)c4ccc(-c5ccc(C#N)cc5)cc4)CC3)CC2)c2ccccc21
O=C(Nc1ccc(-c2ccc(-c3nc4ccc(C(F)(F)F)cc4[nH]3)s2)cc1)c1cnc[nH]1
O=C(/C=C/c1ccc(CNCCN2CCOCC2)cc1)NCCc1ccccc1
CCCCN1CCCC[C@H]1[C@@H](O)c1ccnc2ccc(OCC)cc12
